# From PubChem BioAssay AID1671190 (National Center for Advancing Translational Sciences (NCATS), 2021)
# The whole screen tested about 580,000 compounds, of which about 6,100 (1.1%) were called active. About 15% were inconclusive and are not listed. What follows is part of a selection rich in actives, with near analogues and random picks from the rest. A number with no mark means an inactive call. Calls follow the shape of the dose curve; as a rule, active = well fitted inhibition curve with a large enough effect; inconclusive = small, poorly fitted or top-dose-only effect, or another doubt; inactive = no such curve, though single readings can be large or run the other way.
# Molecular target: Polyunsaturated fatty acid lipoxygenase ALOX12 (Homo sapiens) (UniProt P18054)
# Sequence (P18054 whole entry, looked up): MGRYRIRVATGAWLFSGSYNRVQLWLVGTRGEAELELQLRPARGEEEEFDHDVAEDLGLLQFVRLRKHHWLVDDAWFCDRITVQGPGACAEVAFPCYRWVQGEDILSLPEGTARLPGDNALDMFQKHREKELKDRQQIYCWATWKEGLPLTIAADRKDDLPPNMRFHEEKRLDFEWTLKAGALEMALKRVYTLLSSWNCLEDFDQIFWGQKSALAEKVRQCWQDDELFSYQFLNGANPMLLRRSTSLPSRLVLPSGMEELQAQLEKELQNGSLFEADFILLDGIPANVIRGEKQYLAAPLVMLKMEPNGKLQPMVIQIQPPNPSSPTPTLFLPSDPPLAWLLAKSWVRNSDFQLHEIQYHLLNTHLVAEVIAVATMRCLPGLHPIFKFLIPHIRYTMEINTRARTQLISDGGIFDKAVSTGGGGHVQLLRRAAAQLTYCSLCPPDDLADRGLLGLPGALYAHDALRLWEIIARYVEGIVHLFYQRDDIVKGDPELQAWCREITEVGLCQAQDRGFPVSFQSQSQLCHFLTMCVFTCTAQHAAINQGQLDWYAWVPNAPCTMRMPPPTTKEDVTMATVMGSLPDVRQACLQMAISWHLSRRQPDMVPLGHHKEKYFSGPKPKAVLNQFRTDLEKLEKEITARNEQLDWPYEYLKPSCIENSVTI
# Assay: Primary qHTS assay for inhibitors of human arachidonate 12S-lipoxygenase (ALOX12): Round 2
# Settings: purified 12hLO, xylenol orange hydroperoxide absorbance; series mostly up to 108 µM; activity change, negative = inhibition: at the top concentration
# How it was run: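 Purified human 12hLO at 150 nM in 25 mM Hepes, 0.01% Triton X-100, pH 7.0, preincubated 15 min at room temperature with compound. Reaction started with 40 uM arachidonic acid, 30 min at room temperature. Hydroperoxide measured by Fe-xylenol orange, 573/405 nm absorbance ratio.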
# % is scaled to controls: 0 for no effect and ±100 for the full control effect; potency is read from the fitted curve at half-maximal effect.
SMILES,"activity change, negative = inhibition",Potency
COc1ccc(NC(=O)[C@@H]2C[C@@H](c3ccc(F)cc3)N(CCOc3ccccc3)C2)cn1,,31.6 µM (active)
C=CCNc1nc(Nc2ccc(Cl)cc2)nc(OC)n1,,39.8 µM (active)
CCc1nnc(NS(=O)(=O)c2ccc(NC(=S)NC(=O)c3cccs3)cc2)s1,,22.4 µM (active)
O=C(CSc1ccc([N+](=O)[O-])cn1)Nc1ccc(N2CCOCC2)c(Cl)c1,-6.2%,
CCCC(=O)C1C(=O)CC(c2ccc(OC)c(OC)c2)CC1=O (stereo not drawn),46.2%,
CC(C)Oc1ccc(Cc2n[nH]c(=S)n2Cc2ccccc2)cc1Cl,-6.13%,
Cc1ccc2[nH]cc(C(C(=O)O)N3CCN(c4ccccc4)CC3)c2c1 (stereo not drawn),69.7%,
N#Cc1ccc(-c2nc(C(=O)NC3CCCCCC3)no2)cc1,7.37%,
C#CCOC(=O)c1cccc(C(=O)O)c1,-28.2%,
Cc1ccc(NC(=O)C2Cc3ccccc3O2)cc1S(N)(=O)=O (stereo not drawn),26.3%,
CCOC(=O)c1sc(NC(=O)CSc2nc(C)cc(C(F)(F)F)n2)c(C#N)c1C,,20 µM (active)
COc1cc(Cl)c(C)cc1NC(=O)Cn1nc(-c2cccs2)oc1=O,65.1%,
COC(=O)CNC(=O)c1cc2sccc2n1Cc1ccccc1,24.8%,
CCN(c1ccc(-c2csc(-c3ccccc3)n2)cc1)S(C)(=O)=O,0.942%,
Cc1ccc(C(=O)N/C(=C\c2ccco2)C(=O)N2CCSCC2)cc1C,14.6%,
CCOc1cc(C2c3c(-c4c(C)cc(C)cc4O)n[nH]c3C(=O)N2CCO)ccc1O (stereo not drawn),-3.04%,
CCCn1nc(C(=O)NC2CCN(C(C)C)CC2)c2ccccc2c1=O,3.11%,
Cc1nc(N2CCN(CC(=O)N3CCCC3)CC2)c(C#N)c2c1COC(C)(C)C2,0.987%,
O=C(c1ccc2c(c1)OCO2)N1CCCN(C(=O)C2CC2)c2ccccc21,113%,
CN(Cc1ccccc1N1CCCC1)C(=O)c1ccc(S(=O)(=O)N2CCOCC2)cc1,7.09%,
O=C(N/N=C/C=C/c1ccccc1)C1CC1(c1ccccc1)c1ccccc1 (stereo not drawn),17.3%,
CCc1nc2ccc(C(=O)NCc3ccc(OC)cc3)cn2c1N(CC)Cc1cccc(Br)c1,-13.1%,
COc1ccc(/C(O)=C2/C(=O)C(=O)N(CC3CCCO3)C2c2ccc(OC)c(OC)c2)cc1 (stereo not drawn),,17.8 µM (active)
CCCCCCSc1ccc([C@@H]2[C@@H]3C(=O)N(CC)C(=O)[C@@H]3[C@]3(C(=O)OC)CCCCN23)cc1OC,,17.8 µM (active)
O=C(c1ccccc1F)N1CCC(c2nn(-c3ccc(Cl)cc3)c(=O)[nH]2)CC1,,31.6 µM (active)
CCN1CCC2(CC1)N=C(c1ccc(F)cc1)C(=S)N2C(=O)c1ccc(C)cc1,,50.1 µM (active)
Cc1oc(-c2ccccc2)nc1CC(=O)N(C)CC(=O)Nc1cccc2ccccc12,-14.7%,

SMILES,"activity change, negative = inhibition",Potency
COc1ccc(NC(C)=O)cc1NC(=O)CCn1cnc2c1c(=O)n(C)c(=O)n2C,2.56%,
COc1ccc(N2CCN(c3nc(-c4ccccc4F)nc4ccccc34)CC2)cc1,-11.4%,
COCc1ccc(CNC(=O)c2ccc(C#N)cc2)cc1,-5.14%,
CS(=O)(=O)c1ccc(C(=O)NNC(=O)c2cccs2)cc1,3.89%,
CN(C)C[C@@H]1CN(C)C[C@H]1NS(=O)(=O)c1cccc(C(F)(F)F)c1,48.1%,
O=C(CCNc1c(-c2ccc(F)cc2)nc2cnccn12)Nc1ccc2c(c1)OCO2,-7.67%,
C/C(=N\NC(N)=S)c1cccnc1,-6.29%,
COc1cc(C=CC(=O)O)ccc1O,-8.61% [at 57.4 µM],
CSCC[C@H](NC(=O)CSc1cc(Cl)ccc1Cl)c1nc2ccccc2[nH]1,,44.7 µM (active)
Cc1onc(-c2ccccc2)c1C(=O)NNC(=S)NC(=O)c1ccc(F)cc1,,39.8 µM (active)
CN(Cc1ccco1)c1cc(-c2ccccc2C(F)(F)F)ncn1,-17.5%,
CC(Sc1ccccn1)C(=O)Nc1cccc(Cl)c1 (stereo not drawn),-37.3%,
O=C(c1cn[nH]c1)N1CC2(CN(Cc3cccc(Cl)c3)CC2COc2ccccc2)C1 (stereo not drawn),13.7% [at 176 µM],
CS(=O)(=O)c1ccc(-c2csc(NC3CCCCC3)n2)cc1,-2.88%,
Cc1ccsc1C(=O)NC1CCN(c2cnn(Cc3ccccc3)c(=O)c2)CC1,20.5%,
N#Cc1ccc(OCC(O)CNCCC2=CCCCC2)cc1 (stereo not drawn),5.82%,
CCC(=O)NNC(=S)Nc1ccccc1,-23.1%,
CC(=O)c1ccc(NC(=O)[C@@]2(CC(=O)O)CC(c3ccc(Br)cc3)=NO2)cc1,,44.7 µM (active)
COc1ccc(S(=O)(=O)Nc2nc3ccccc3nc2Nc2cccc(C)c2)cc1,0.128%,
CCC(=O)N1N=C(c2ccc(OC)cc2)CC1c1cn(-c2ccccc2)nc1-c1cccs1 (stereo not drawn),-24.7%,
CCCC1CCC(c2ccc(-c3ccc4c(n3)CCC(CCC)C4)cc2)CC1 (stereo not drawn),-17.4%,
O=C(CCc1c[nH]c2ccccc12)Nc1ccc(F)cc1,-4.74%,
CCN(CC)C(=O)[C@@H]1CCC[C@@H](NS(C)(=O)=O)CN(C)C(=O)C1,-7.85% [at 176 µM],
Cc1nc(SC(C)C(=O)Nc2cccc(C#N)c2)n(CC(C)C)c1C (stereo not drawn),1.37%,
COC(=O)CNC(=O)c1cccc(C(F)(F)F)c1,5.28%,
N#CC1CCN(C(=O)c2nc(-c3ccc(Cl)cc3)c3ccccn23)CC1,-3.2%,
